Measured values published in PubChem BioAssay (NCI).
About 79,000 compounds went through this panel and 15% of them were active in at least one assay; those are over-represented in the sample as a whole. Rule as the data show it: active = growth inhibition above about 70%; inactive = the rest.

What was measured:
[1] = NCI Yeast Anticancer Drug Screen. Data for the rad50 strain (AID 155);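 also: 0% = growth of vehicle-only cultures of the same strain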; details: S. cerevisiae rad50 strain growth inhibition; at 50.0 µM; stronger effect = higher value
Summary of the method: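 Readout: growth inhibition relative to vehicle-treated cultures. Compound exposure was carried out in a genetically defined yeast strain deficient in DNA damage repair.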

[2] = NCI Yeast Anticancer Drug Screen. Data for the mec2-1 strain (AID 157); details: S. cerevisiae mec2-1 strain, at 50.0 µM, stronger effect = higher value
Summary of the method: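 Mutant yeast (mec2-1) grown with compound; growth inhibition relative to vehicle control reported.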

[3] = NCI Yeast Anticancer Drug Screen. Data for the sgs1 mgt1 strain (AID 161);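 also: 0% = growth of cultures given vehicle only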; details: S. cerevisiae sgs1 mgt1 strain, at 50.0 µM, stronger effect = higher value
Summary of the method: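 Percent growth inhibition was derived by comparing compound-exposed mutant yeast with vehicle-exposed cultures. The strain carries alterations in DNA damage repair.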

[4] = NCI Yeast Anticancer Drug Screen. Data for the cln2 rad14 strain (AID 165);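 also: 0% = growth equal to vehicle treated cultures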; details: S. cerevisiae cln2 rad14 strain, at 50.0 µM, stronger effect = higher value
Summary of the method: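 Readout is yeast growth inhibition versus vehicle-treated controls, using a strain with cln2 and rad14 alterations exposed to compound.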

[5] = NCI Yeast Anticancer Drug Screen. Data for the bub3 strain (AID 167); details: S. cerevisiae bub3 mutant strain, at 50.0 µM, stronger effect = higher value
Summary of the method: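 Readout: yeast growth inhibition, expressed relative to vehicle-only wells. The test organism is a mutant strain from a panel with lesions in DNA repair or checkpoint genes.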

[6] = NCI Yeast Anticancer Drug Screen. Data for the mlh1 rad18 strain (AID 175); details: S. cerevisiae mlh1 rad18 strain growth inhibition; at 50.0 µM; stronger effect = higher value
Summary of the method: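 Genetically defined yeast (DNA repair-deficient) exposed to compounds; growth inhibition determined relative to vehicle.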

Measured: growth inhibition

Cc1c(Cl)ccc2c1NC(=O)C2(O)CC(=O)c1ccccc1 (stereo not given)
inactive: [1] 10.1% | [2] -3.95% | [3] 35.9% | [4] 7.15% | [5] -18.8% | [6] 30.3%

O=C(O)c1cc(N=Nc2ccc([N+](=O)[O-])cc2S(=O)(=O)O)ccc1O
inactive: [1] -6% | [2] -2.35% | [3] 24.3% | [4] 16.1% | [5] -19.8% | [6] -9.75%

N#CC(NC(=O)NCCCl)c1ccccc1 (stereo not given)
inactive: [1] -8.8% | [2] -12.2% | [3] -1.4% | [4] -41.1% | [5] 11.4% | [6] 2.6%

Fc1c(F)c(F)c(CSc2nc3ccccc3[nH]2)c(F)c1F
inactive: [1] -42% | [2] -20.1% | [3] -26.7% | [4] -7.35% | [5] 0.35% | [6] -16.7%

CC12C(=O)NC(c3ccccc3)(c3ccccc31)C1C(=O)N(C(N)=O)C(=O)C12 (stereo not given)
inactive: [1] 13.9% | [2] 7.35% | [3] 25.6% | [4] -3.05% | [5] -15.2% | [6] 4.4%

CC(C)CN1CC(=O)N2Cc3ccccc3CN2C(=O)C1
inactive: [1] -28.6% | [2] -10.2% | [3] -17.4% | [4] -4.95% | [5] -1.3% | [6] -2.5%

COc1cc([C@@H]2c3cc4c(cc3[C@@H](Nc3ccccc3C(=O)c3ccccc3)[C@H]3COC(=O)[C@H]23)OCO4)cc(OC)c1OC
inactive: [1] 9.35% | [2] 9.95% | [3] -18.5% | [4] 13.2% | [5] 1.05% | [6] -34.5%

COc1ccc(-c2cc3cc(Cl)cc(Cl)c3oc2=O)cc1OC
inactive: [1] -13.6% | [2] -8.6% | [3] -17.8% | [4] -4.85% | [5] -3.25% | [6] -16.1%

Cc1ccc(C(=O)C(c2nc3n(c2O)/C(=N/C(=O)Nc2ccc(Cl)cc2)N=N3)c2nc3n(c2O)/C(=N/C(=O)Nc2ccc(Cl)cc2)N=N3)cc1
inactive: [1] -44.1% | [2] -29.2% | [3] -27.2% | [4] -39% | [5] -29.1% | [6] -25.4%

CCCc1n[nH]c(=S)n1N1C(=S)NC(C)(C)C=C1C
inactive: [1] -1.8% | [2] -2% | [3] 18.1% | [4] -10.8% | [5] 4.1% | [6] 17.2%

COc1ccc(F)cc1N
inactive: [1] 2% | [2] -17.8% | [3] 5.15% | [4] -7.35% | [5] 11.8% | [6] -18.7%

O=c1[nH]c(-c2ccccc2)nc2[nH]ncc12
inactive: [1] -3.2% | [2] -11.3% | [3] 23.1% | [4] 9.45% | [5] -7.4% | [6] 6.15%

CC(=O)N(CCC(C)C)c1ccccc1
inactive: [1] 10.6% | [2] 11.6% | [3] -0.75% | [4] -43.9% | [5] -6.45% | [6] -6.85%

O=c1[nH]cnc2c1ncn2CCc1ccc([N+](=O)[O-])cc1[N+](=O)[O-]
inactive: [1] 3% | [2] -6.15% | [3] 9.4% | [4] -54.9% | [5] -15.1% | [6] -7.95%

C1=C(c2ccccc2)c2ccccc2/C1=N/Nc1ccccc1
inactive: [1] 6.4% | [2] 6.15% | [3] 8.1% | [4] 2.3% | [5] 0.6% | [6] 5%

C(=C\C[P+](c1ccccc1)(c1ccccc1)c1ccccc1)/C[P+](c1ccccc1)(c1ccccc1)c1ccccc1
inactive: [1] 12.3% | [2] 13% | [3] 4.95% | [4] -5.55% | [5] -2.75% | [6] 27.9%

O=C1CCSc2c(cnc3ccccc23)N1
inactive: [1] -17.1% | [2] -12.4% | [3] -26.4% | [4] -18.1% | [5] -18.6% | [6] -46.8%

c1ccc2c(c1)NC1(CCCCC1)S2
inactive: [1] 5.35% | [2] -13.1% | [3] 39.5% | [4] 11.6% | [5] 5% | [6] 11.9%

O=c1ccc2cc(Cl)ccc2o1
inactive: [1] 12.6% | [2] -12.9% | [3] -7.8% | [4] -16.4% | [5] 18.1% | [6] -20.1%

CC(C)(C)N=C(N)NC#N
inactive: [1] 9.6% | [2] 9.25% | [3] -9.85% | [4] 17.1% | [5] -4.5% | [6] -33.3%
